Assay results reported in PubChem BioAssay (NCI).
This is part of a sample that, as a whole, favours compounds with a hit. Of some 83,000 tested, about 20% had one in any assay.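 How to read the values: 0–100, growth inhibition (40 = 60% inhibited); 0, no net growth; -100 to 0, cell death (-40 = 40% of starting cells died; -100 = all dead).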 Active and inactive are the calls of the source. How the source made its calls: active means growth percent below 10; inactive means the rest.

How the values were obtained:
Test in all cases: NCI-60 one-dose screen, 48 h (100 = growth as untreated, 0 = no growth, -100 = all killed)
Conditions in all cases: 10 µM unless noted
[1] = test system: K-562 leukemia
[2] = test system: MALME-3M melanoma
[3] = test system: MDA-MB-231 breast
[4] = test system: RXF 393 renal
[5] = test system: SF-268 CNS
[6] = test system: SF-295 CNS
[7] = test system: SF-539 CNS
[8] = test system: UACC-257 melanoma
[9] = test system: M14 melanoma
[10] = test system: HCT-15 colon
[11] = test system: HT29 colon
[12] = test system: SNB-75 CNS
[13] = test system: SNB-19 CNS
[14] = test system: U251 CNS
[15] = test system: PC-3 prostate
[16] = test system: SK-MEL-5 melanoma
[17] = test system: UACC-62 melanoma
[18] = test system: LOX IMVI melanoma
[19] = test system: SK-MEL-28 melanoma
[20] = test system: SK-MEL-2 melanoma

Measured: growth

N#Cc1c(-c2ccc(Cl)cc2)nc(SCc2ccccc2)nc1N1CCNCC1
inactive: [2] 84.4% | [3] 44.2% | [4] 74.4% | [5] 74.2% | [6] 94.3% | [7] 75.6% | [8] 97.3% | [9] 82.1% | [10] 13.2% | [12] 69.5% | [13] 69.8% | [15] 59.2% | [16] 84.5% | [17] 89.8% | [19] 108% | [20] 112%
active: [1] 0.363% | [11] -47.6% | [14] -65.6% | [18] -71.5%

CC(=O)c1ccc(Nc2nc(SC(C)C)nc(-c3ccccc3)c2C#N)cc1
inactive: [1] 92.6% | [2] 112% | [3] 95.7% | [4] 103% | [5] 91.9% | [6] 109% | [7] 95.5% | [8] 108% | [9] 118% | [10] 101% | [11] 99.6% | [12] 92.3% | [13] 87.2% | [14] 89.5% | [15] 88.1% | [16] 98.1% | [17] 82.3% | [18] 95.1% | [19] 104% | [20] 117%

Cc1cccc(/C=C/c2nn3c(-c4ccco4)nnc3s2)c1
inactive: [1] 93% | [2] 96.9% | [3] 98.2% | [4] 111% | [5] 105% | [6] 94.5% | [7] 94.9% | [8] 98.3% | [9] 101% | [10] 88.1% | [11] 104% | [12] 100% | [13] 94.1% | [14] 99.1% | [15] 103% | [16] 92% | [17] 94% | [18] 98.1% | [19] 97.3% | [20] 112%

COc1cc(-c2ccc3ncnc(NC(C)c4ccccc4)c3c2)cnc1OC (stereo not given)
inactive: [1] 76.3% | [2] 56.3% | [3] 36.1% | [4] 26% | [5] 44.9% | [6] 37.1% | [7] 47.2% | [8] 78.8% | [9] 68% | [10] 52.9% | [11] 65% | [12] 32.8% | [13] 48.7% | [14] 63.4% | [15] 29.5% | [16] 74.4% | [17] 63.4% | [18] 34.4% | [19] 60.9% | [20] 47.3%

Cc1c(Nc2nnc(SCC(=O)Nc3sc4c(c3C#N)CCCC4)s2)c(=O)n(-c2ccccc2)n1C
inactive: [1] 93.5% | [2] 119% | [3] 98.4% | [4] 118% | [5] 103% | [6] 107% | [7] 102% | [8] 116% | [9] 103% | [10] 103% | [11] 117% | [12] 127% | [13] 100% | [14] 102% | [15] 101% | [16] 102% | [17] 92.9% | [18] 88.7% | [19] 107% | [20] 106%

CS(=O)(=O)c1ccc(-c2nc3ccccn3c2-c2nc3ccc([N+](=O)[O-])cc3[nH]2)cc1
inactive: [1] 91.3% | [2] 86% | [3] 86.5% | [4] 101% | [5] 94.1% | [6] 92.2% | [7] 89.5% | [8] 106% | [9] 97.3% | [10] 97.1% | [11] 109% | [12] 82.9% | [13] 99.6% | [14] 104% | [15] 86.3% | [16] 95.2% | [17] 88.6% | [18] 100% | [19] 98% | [20] 105%

COc1cccc(N2CCN(c3ncnc4c3[nH]c3ccc(F)cc34)C[C@@H]2C)c1
active: [1] -36% | [2] -26.4% | [3] -4.16% | [4] -27.1% | [5] -1.64% | [6] -14.9% | [7] -32.2% | [8] -27.6% | [9] -84.7% | [11] 5.69% | [12] -59% | [13] -12% | [14] -31.5% | [15] -42.3% | [16] -90.9% | [17] -70.8% | [18] 0.646% | [19] -26.8% | [20] -94.9%
inactive: [10] 18.6%

COc1cc(-c2nc3ccc(-c4nnc(SCC(=O)Nc5ccc(C(=O)/C=C/c6ccc(Cl)cc6)cc5)o4)cc3[nH]2)cc(OC)c1OC
inactive: [1] 83.8% | [2] 101% | [3] 91.6% | [4] 112% | [5] 99.2% | [6] 97.7% | [7] 74.7% | [8] 112% | [9] 105% | [10] 86.9% | [11] 102% | [12] 85.3% | [13] 93.4% | [14] 77.6% | [15] 95.1% | [16] 91.4% | [17] 84% | [19] 102% | [20] 100%
active: [18] -31.6%

Fc1ccc(-c2cc3nc(C(Cl)Cl)nc(-c4ccc(Cl)cc4)n3n2)cc1
active: [3] 7.4% | [4] -55.5% | [6] 9.78% | [11] -35% | [12] -2% | [13] 6.37% | [14] -58.1%
inactive: [1] 24.3% | [2] 37.4% | [5] 26.2% | [7] 21% | [8] 39.1% | [9] 22.3% | [10] 12.1% | [15] 22.8% | [16] 76.9% | [17] 53.1% | [18] 70.9% | [19] 11.6% | [20] 89.4%

NS(=O)(=O)c1cccc(Nc2nc(SCC(=O)c3ccc(Cl)cc3)nc3ccccc23)c1
inactive: [1] 68.2% | [2] 66.4% | [3] 56% | [4] 72.2% | [5] 41.8% | [6] 71.8% | [7] 50.9% | [8] 95% | [9] 99.3% | [10] 88.8% | [11] 88.4% | [12] 33.6% | [13] 69.6% | [14] 46.4% | [15] 57.2% | [16] 73.5% | [17] 62.6% | [18] 28.7% | [19] 89% | [20] 77.3%

N#Cc1c(-c2ccc(Cl)cc2)nc(SCc2ccc([N+](=O)[O-])cc2)nc1N1CCNCC1
active: [1] -32.2% | [3] -77.7% | [4] -4.17% | [7] -23% | [9] -81% | [10] 1.91% | [11] -71.9% | [14] -95.9% | [15] -1.75% | [18] -61.7% | [19] 8.08% | [20] -2.3%
inactive: [2] 48.4% | [5] 35.3% | [6] 78.9% | [8] 43.5% | [12] 28.1% | [13] 51.8% | [16] 43.6% | [17] 12.5%

CN1C(=O)N(c2ccccc2)C2N=C(N/N=C/c3ccccc3)SC21 (stereo not given)
inactive: [1] 12% | [2] 47.9% | [3] 31.9% | [5] 55% | [6] 30.5% | [8] 64% | [10] 30.3% | [13] 53% | [14] 15.8% | [15] 33% | [17] 44.4% | [18] 23.2% | [19] 61.3%
active: [4] -2.78% | [7] -6.36% | [9] -18.9% | [11] 3.18% | [12] -13.5% | [16] 5.76% | [20] -3.76%

COc1ccc(-c2nc3ccc(-c4nnc(SCC(=O)Nc5ccc(C(C)=O)cc5)o4)cc3[nH]2)cc1
inactive: [1] 85.6% | [2] 87.8% | [3] 94.7% | [4] 122% | [5] 104% | [6] 97.5% | [7] 81.6% | [8] 124% | [9] 91.9% | [10] 100% | [11] 116% | [12] 92.6% | [13] 119% | [14] 104% | [15] 104% | [16] 93.5% | [17] 96% | [18] 108% | [19] 112% | [20] 134%

COc1cc2nc(-c3ccc(Cl)cc3)cc(OCCCNCC3CCCO3)c2cc1OC (stereo not given)
inactive: [1] 16.7% | [2] 12.3% | [3] 33.8% | [4] 31.3% | [5] 77.9% | [6] 34.5% | [7] 56.4% | [10] 23.9% | [11] 16.1% | [12] 60.4% | [13] 82.5% | [14] 61.4% | [15] 52.2% | [16] 50.1% | [20] 124%
active: [8] -33.9% | [9] -71.5% | [17] -56.2% | [18] -47.8% | [19] 8.95%
